PP5 primary = PP5 phosphatase inhibitors, primary screen, biochemical, fluorescence. purified PP5c, OMFP substrate fluorescence. inhibition, % at 6.7 µM. Serine/threonine-protein phosphatase 5 (Homo sapiens), P53041. actives 0.18% (n = 320,000);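 active means inhibition above the campaign's mean inhibition across all tested compounds plus 3 SD, cut at about 9.5% in these data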
HIF act = HIF pathway transcriptional activators, primary screen, cell-based, U2OS HRE-luciferase, luminescence. U2OS HRE-luciferase reporter; normalized: DMSO 0%, desferrioxamine 100%. activation, % at 7.5 µM (by protocol). actives 0.32% (n = 300,000). AID 1910, 2009;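 active means mean activation of at least 10% of the iron chelator positive control signal, with at least half of replicates also reaching 10%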
Dyrk1A ADPGlo = rat Dyrk1A kinase inhibitors, primary screen, biochemical, single point, plate reader | ADP-Glo luminescence, NFATc1 peptide | inhibition, % at 12.5 µM | actives 0.43% (n = 310,000) | AID 504441, 2011; in the data active means inhibition above about 50%
STK33 inh = inhibitors of purified STK33 kinase, primary screen, biochemical, ADP-Glo luminescence, homogeneous, cell-free | Serine/threonine-protein kinase 33 (Homo sapiens), Q9BYT3 | MBP phosphorylation | inhibition, % at 10 µM | actives 0.073% (n = 320,000);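 active means inhibition at or above 25%, using the most active replicate where run in duplicate; inactive means inhibition below 25%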
Target sequence (Q9BYT3 whole entry, looked up): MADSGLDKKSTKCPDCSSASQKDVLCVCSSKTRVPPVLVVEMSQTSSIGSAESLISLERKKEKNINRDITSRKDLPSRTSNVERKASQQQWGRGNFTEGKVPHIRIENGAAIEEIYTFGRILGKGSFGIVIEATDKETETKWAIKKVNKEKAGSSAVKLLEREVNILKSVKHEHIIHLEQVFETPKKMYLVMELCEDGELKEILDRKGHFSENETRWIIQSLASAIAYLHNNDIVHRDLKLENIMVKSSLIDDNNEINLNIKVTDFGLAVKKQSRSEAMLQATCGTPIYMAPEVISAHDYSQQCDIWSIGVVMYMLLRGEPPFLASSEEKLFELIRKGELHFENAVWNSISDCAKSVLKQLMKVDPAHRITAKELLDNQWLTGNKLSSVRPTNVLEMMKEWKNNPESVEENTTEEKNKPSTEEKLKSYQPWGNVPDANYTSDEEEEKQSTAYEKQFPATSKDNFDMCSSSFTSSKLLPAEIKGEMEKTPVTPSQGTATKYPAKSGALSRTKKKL
PP1 inh = PP1-alpha phosphatase inhibitors, primary screen, counter-screen for PP5 inhibitor project, biochemical, fluorescence, OMFP substrate, single point | AID 2235, 2010 | purified PP1alpha | actives 0.9% (n = 320,000) | inhibition, % at 6.7 µM;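 active means inhibition above the mean inhibition of all tested compounds plus 3 SD, computed separately for each screening campaign, cut at about 15% in these data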
Of the large screens only hits and unclear results are named; the others gave an inactive call. Sampled rows, rich in hits. Any-hit rate of the full collection: about 1.5%.

Cc1cccc2cc(CN(Cc3ccco3)C(c3nnnn3CCc3ccccc3)C(C)C)c(=O)[nH]c12 (stereo not drawn)	PP1 inh 16
COc1cc([N+](=O)[O-])cc(/C=C2/SC(=S)N(Cc3ccccc3)C2=O)c1O	PP1 inh 15 (no result: Dyrk1A ADPGlo)
OC(COc1ccccc1F)CN1CCC(Cc2ccccc2)CC1 (stereo not drawn)	none
CCNc1nc(Cl)nc(NNC(=O)C(C)Oc2ccccc2)n1 (stereo not drawn)	HIF act 236
CC1CC(=O)N(CC(=O)Nc2ccc(Br)cc2)c2ccccc2S1(=O)=O (stereo not drawn)	none
Cc1ccc(C(=O)N2CCN(c3cccc(Cl)c3)CC2)cc1C	none
COc1cccc(F)c1C(=O)NC(=O)Nc1ccc2nc(C)oc2c1	none
CCc1ccc(NC(=O)NNC(=O)c2cc3ccccc3cc2O)cc1	PP1 inh 15
CCCN1C(=O)c2[nH]nc(-c3cc(Cl)c(C)cc3O)c2C1c1ccc(O)c(OC)c1 (stereo not drawn)	none
COc1ccc(/C=C(/NC(=O)c2ccco2)C(=O)NCc2ccco2)cc1OC	none
CC(C)OP(=O)(c1ccc(N(C)C)cc1)C(O)c1ccc(C(C)C)cc1 (stereo not drawn)	none
CCc1ccc(C2C(=O)c3ccccc3C2=O)cc1	HIF act 16 (no result: Dyrk1A ADPGlo)
Cc1cccc(/C=N/NC(=O)c2ccc3c(c2)OCCO3)c1O	HIF act 28
CCOC(=O)c1sc2nc3c(SCC(=O)O)cc(C(=O)c4ccccc4O)cn3c(=O)c2c1C	none
CCOC(=O)c1c(S(=O)(=O)N2CCC(C)CC2)c(C)n(C)c1C	HIF act 44
COc1ccc(-c2ccc(-c3noc(-c4ccco4)n3)c(OC)n2)cc1	PP1 inh 16
c1cncc(C2Nc3ccccc3-c3nc4ccccc4n32)c1 (stereo not drawn)	STK33 inh 39
COc1ccc(CCNC(=O)CC(C)S(=O)(=O)c2ccc3c(c2)NC(=O)CO3)cc1OC (stereo not drawn)	none (no result: Dyrk1A ADPGlo)
N#Cc1ccccc1S(=O)(=O)N1CCN(c2nc(-c3cccnc3)nc3ccccc23)CC1	none (no result: PP5 primary, HIF act, STK33 inh, PP1 inh)
COc1cc([C@@H]2c3cc4c(cc3[C@@H](NC3CCN(Cc5ccccc5)CC3)[C@H]3COC(=O)[C@H]23)OCO4)cc(OC)c1O	HIF act 15 (no result: PP5 primary, Dyrk1A ADPGlo, STK33 inh, PP1 inh)
O=C1CCCc2ccccc2N1Cc1ccc(F)cc1	HIF act 42
N#Cc1c(-c2cccs2)cc(-c2ccccn2)nc1N	PP1 inh 16
CC(=O)Cn1c(=O)c2c(nc3n2CCCN3Cc2ccccc2)n(C)c1=O	HIF act 35
CN(Cc1ccco1)S(=O)(=O)c1nnc(NC(=O)c2ccc(F)cc2)s1	none (no result: Dyrk1A ADPGlo)
Cc1cc(NC(=O)CSc2nnc(-c3c[nH]c4ccccc34)n2-c2ccc(Cl)cc2)no1	PP1 inh 15
COc1ccccc1NC(=O)Nc1cnccn1	none
Cc1c(OCC(=O)NC(Cc2ccc(Cl)cc2)C(=O)O)ccc2c(-c3ccccc3)cc(=O)oc12 (stereo not drawn)	PP1 inh 17
CC1(C)c2[nH]c3ccccc3c2C[C@@H]2C(=O)N(Cc3ccco3)C(=O)N21	none (no result: Dyrk1A ADPGlo)
CCOc1ccc(NC(=O)CSc2nnc(C)n2Cc2ccccc2)cc1	PP1 inh 16
CC(C)(C)OC(=O)C[C@H]1C/C=C\C[C@H](CC(=O)N[C@H](CO)Cc2ccccc2)C(=O)N2CCC[C@H]2COC1=O	none (no result: PP5 primary, HIF act, PP1 inh)
CCN(CC)CCNc1cc(C)nc2c1C(=O)C(=O)C=C2N1CCCCC1	HIF act 42
C#CCOCCOCCOCCNc1nc(N2CCOCC2)nc(N2CCN(C(=O)CCCCCCCCCCNC(=O)[C@H]([C@@H](C)CC)n3cc(CCCCN=C(N)N)nn3)CC2)n1	PP1 inh 15 (no result: HIF act)
O=C(O)C1Nc2c(O)cccc2C2C=CCC12 (stereo not drawn)	PP1 inh 50 (no result: HIF act, Dyrk1A ADPGlo)
CN(CC1CCCO1)S(=O)(=O)c1ccc(C(=O)Nc2nccs2)cc1 (stereo not drawn)	HIF act 279
Cc1cc(NC(=O)COC(=O)COc2ccc(C(=O)c3ccccc3)cc2)no1	none
CCS(=O)(=O)NCCNc1ccc([N+](=O)[O-])cc1	none
COc1ccc2nc(C)cc(SCC(=O)N/N=C/c3ccc(O)cc3O)c2c1	HIF act 22
C=CCOc1ccc(C2C(C(=O)c3ccc(C)o3)=C(O)C(=O)N2Cc2cccnc2)cc1 (stereo not drawn)	PP1 inh 23
Cc1ccc(NC(=O)CS(=O)CC(=O)N(CC(=O)NC(C)(C)C)c2cccc(C)c2C)cc1 (stereo not drawn)	none
Cc1ccc(/C=[N+](\[O-])c2ccc(N(C)C)cc2)c2nsnc12	none (no result: PP5 primary, STK33 inh, PP1 inh)
COc1ccc(Cn2c(C3CCCCC3)nc3c(c(=O)c4ccccc4n3C)c2=O)cc1	none (no result: Dyrk1A ADPGlo)
COc1ccc(CNC(=O)CCNC(=O)c2ccco2)cc1OC	none (no result: PP5 primary, HIF act, STK33 inh, PP1 inh)
CC1CC/C(=C\c2ccc3c(c2)OCO3)C(=O)/C1=C/c1ccc2c(c1)OCO2 (stereo not drawn)	PP1 inh 17
COc1ccc(/C=C2\CN(Cc3ccccc3)C/C(=C\c3ccc(OC)cc3OC)C2=O)c(OC)c1	PP1 inh 16
O=C(O)CN1C(=O)/C(=C\c2cc(Br)ccc2OCc2ccccc2F)SC1=S	PP1 inh 16
Cc1cccc(Oc2nc(-c3ccccn3)nc3ccccc23)c1	none
Cc1cc(O)c(-c2n[nH]c3c2C(c2cccc(O)c2)N(Cc2cccnc2)C3=O)cc1Cl (stereo not drawn)	PP1 inh 17
CCOc1cccc(/C=N/NC(=O)c2ccc3c(c2)OCCO3)c1O	HIF act 12
COc1ccc(/C=C2\CN(Cc3ccccc3)C/C(=C\c3ccc(OC)cc3)C2=O)cc1	none (no result: HIF act)
Cc1cc(C)cc(NS(=O)(=O)c2ccc3c(c2)C(C)(C)C(=O)N3C)c1	none

Screening results from PubChem BioAssay.
